Hits are enriched below; roughly 2.5% of the tested compounds scored in any of these assays.
MRP-1 activ = activators of MRP-1 | viability increase, % at 10 µM | hit rate 0.61% among 140,000 | H69AR cells + doxorubicin, viability rescue, CellTiter-Glo;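 active = viability gain under doxorubicin at or above a set limit, the compound median plus 3 SD, cut at about 4.7% in these data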;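 note: MRP-1 overexpressing cells given doxorubicin 25 µM after compound pretreatment; 18-22 h compound pretreatment then 72 h with doxorubicin before readout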
Measles CPE = protection of cells from measles virus; Measles virus-infected cells, CPE protection, absorbance; protection (pct of control), % at 4 µM; hit rate 1.5% among 140,000; in the data active = protection mostly above about 24%, no sharp cut-off; inactive = mostly below about 26%
MRP resist rev = reverses drug resistance mediated by MRP. H69AR cells + 2 uM doxorubicin, CellTiter-Glo, 72 h. differential viability (reversal), % at 10 µM. hit rate 0.04% among 85,000;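 active = viability drop by adding the cancer drug above about 55%, with treated viability meeting a 40% cutoff, limit read from the data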;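 note: larger differential means the compound sensitizes cells more to doxorubicin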
sEH inh = blocks human soluble epoxide hydrolase activity; hit rate 0.34% among 91,000; AID 707; recombinant human sEH enzymatic activity assay; inhibition, % at 2 µM; in the data active = inhibition above about 80%
Target sequence (P34913 whole entry, looked up): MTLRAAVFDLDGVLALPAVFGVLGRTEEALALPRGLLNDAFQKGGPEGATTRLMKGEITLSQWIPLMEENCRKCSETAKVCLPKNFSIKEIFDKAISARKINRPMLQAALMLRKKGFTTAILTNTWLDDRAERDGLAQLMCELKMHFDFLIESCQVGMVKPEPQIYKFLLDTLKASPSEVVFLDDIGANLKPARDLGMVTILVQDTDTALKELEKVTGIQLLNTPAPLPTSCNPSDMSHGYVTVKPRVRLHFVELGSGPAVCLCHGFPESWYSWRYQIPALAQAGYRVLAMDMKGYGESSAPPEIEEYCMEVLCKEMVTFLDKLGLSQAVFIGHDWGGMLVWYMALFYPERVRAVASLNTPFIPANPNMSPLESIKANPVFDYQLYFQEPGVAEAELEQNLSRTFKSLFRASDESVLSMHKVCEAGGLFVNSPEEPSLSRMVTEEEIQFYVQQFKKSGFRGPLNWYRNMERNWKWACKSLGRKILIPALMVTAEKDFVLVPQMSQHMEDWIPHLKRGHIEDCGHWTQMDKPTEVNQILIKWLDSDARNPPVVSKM
SDO1 yeast rescue = sdo1-depleted yeast growth rescue | S. cerevisiae sdo1-depleted JHY4D growth rescue, OD600 30 h; stronger effect = higher value; pdr5 snq2 efflux-pump mutant strain | z-score at 10 µM | hit rate 0.21% among 140,000 | AID 817;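 active = z-score above 3 at both the 24 hr and the 30 hr optical density reads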
sEH act = soluble epoxide hydrolase (human) activation; P34913; purified human sEH enzymatic activity, activator screen; activation, % at 2 µM; hit rate 0.04% among 91,000; in the data active = activation above about 37%
Numbers stand for hits; . = inactive; / = no result given.

SMILES | MRP-1 activ | Measles CPE | MRP resist rev | sEH inh | SDO1 yeast rescue | sEH act
Cn1c(=O)[nH]c2ccc([N+](=O)[O-])nc21 | . | . | / | / | . | /
C=CCn1c(SCC(N)=O)nnc1-c1cccc(Br)c1 | . | 35 | . | . | . | .
CC1(C)Cc2c(c(-c3ccccc3)[nH]c(=O)c2C#N)CS1 | . | . | . | . | . | .
CC1(C2(O)CC(c3ccccc3)ON2)CCCCC1 (stereo not given) | . | 29.0 | . | . | . | .
COc1cc(OC)c(-c2nc3c[n+](CC(=O)c4ccccc4)ccc3n2C)cc1OC | . | 38 | / | . | . | .
Cc1ccc(-c2c3c(=O)n(C)c(=O)n(C)c3cn2Cc2ccccc2)cc1 | . | 38.0 | . | . | . | .
CC1CCCN(Cc2cccc(Oc3ccccc3)c2)C1 (stereo not given) | . | . | . | . | . | .
CCN1C(=O)S/C(=C/c2cn(C)c3ccccc23)C1=O | . | . | / | / | . | /
CCOC(=O)c1ccc(N2C(=O)c3n[nH]c(C)c3C2c2ccc(OC)cc2OC)cc1 (stereo not given) | 9.4 | . | . | . | . | .
O=C(CSc1nc2ccccc2s1)Nc1ccc2c(c1)oc1ccccc12 | . | 26 | / | / | . | /
CC(C)C(=O)N(Cc1cc2ccccc2[nH]c1=O)C(C)C | . | . | . | . | . | .
Cc1cc(C)cc(NC(=O)c2oc3ccccc3c2COc2ccccc2)c1 | 5.2 | . | / | / | . | /
O=C(NCc1cccnc1)C1CCCCN1S(=O)(=O)c1ccc(F)cc1 (stereo not given) | . | 19.2 | . | . | . | .
CC(C)(C)NS(=O)(=O)c1cc(C(=O)Nc2sccc2C#N)ccc1Cl | . | . | / | / | . | /
COC(=O)c1ccc(C2Nc3ccc(/C(C)=N/NC(=O)C(OC)c4ccccc4)cc3C3C=CCC32)cc1 (stereo not given) | . | . | / | . | . | .
COc1ccc(C)cc1N(CC(N)=O)S(=O)(=O)c1ccc(C)cc1 | . | . | . | / | . | /
Cc1c(NC(=O)c2cccc(-c3cc4ccccc4oc3=O)c2)cccc1-c1nc2ncccc2o1 | . | . | / | / | . | /
Cc1cc(C(=O)Nc2nnc(C(F)(F)F)s2)no1 | 5.5 | . | . | . | . | .
Cn1c(=O)c(C(=O)COC(=O)c2cc(C(F)(F)F)nc3ccccc23)c(N)n(Cc2ccccc2)c1=O | . | . | / | / | . | /
COc1ccc(C2=Nc3ccc(Br)cc3C(c3ccccc3)N2CC(=O)NN)cc1 (stereo not given) | 4.8 | . | / | / | . | /
CCN1N=C(c2ccccc2)Cn2c1nc1ccccc12 | . | . | . | . | . | .
Cc1cc(C)cc(N(CCC#N)C(=O)CSc2nc3nc(C)cc(C)n3n2)c1 | . | . | . | . | . | .
Cc1ccc(C)c(N2CCN(C(=O)CNS(=O)(=O)c3cccs3)CC2)c1 | . | . | . | . | . | .
CN1CCC(=NNC(=O)C(=O)NC2CCCC2)CC1 | . | 56 | . | . | . | .
CCSc1nnc(Cn2c(=O)sc3ccccc32)n1C | . | . | . | / | . | /
SMILES | MRP-1 activ | Measles CPE | MRP resist rev | sEH inh | SDO1 yeast rescue | sEH act
COc1nc(N(CC(N)=O)S(=O)(=O)c2ccccc2)nc(C)c1Cl | . | 28.9 | . | . | . | .
Cc1nc2cc(-c3ccc(Cl)cc3)nn2c(C)c1CCC(=O)NC(C)c1ccc2c(c1)OCCO2 (stereo not given) | 5.5 | . | / | / | . | /
Cc1cccc(NC(=O)CSc2nc(-c3ccccc3)c(C#N)c(=O)[nH]2)c1C | 9.1 | . | / | . | . | .
CN(C)c1ccc([C@@H]2[C@@H]([N+](=O)[O-])[C@H]3C=Cc4ccccc4N3[C@H]2C(=O)c2ccc(Cl)cc2)cc1 | . | . | / | / | . | /
CCC(C)n1c(=S)[nH]c2c(sc3ccc([N+](=O)[O-])cc32)c1=O (stereo not given) | . | . | / | / | . | /
CC(C)CCNC(=O)Cc1c(C(=O)O)[nH]c2ccc(Cl)cc12 | . | 46 | . | . | . | .
CC(C)CCn1c(N2CCN(Cc3ccccc3)CC2)nc2c1c(=O)[nH]c(=O)n2C | / | / | . | . | / | .
CCCCOc1ccc(CSc2ncn[nH]2)cc1 | 9.8 | . | . | . | . | .
CCCCOCCCn1c(-c2ccco2)nc2nc3ccccc3nc21 | . | . | . | . | . | .
Cn1c(=O)c(C(=O)COC(=O)c2cc(-c3ccccc3)nc3ccccc23)c(N)n(Cc2ccccc2)c1=O | . | 24.7 | / | / | . | /
Cc1cc(NC(=O)CSc2ccc3nnc(-c4cccnc4)n3n2)no1 | . | 44 | . | . | . | .
Cn1cc(Br)c(C(=O)Nc2c(F)c(F)c(F)c(F)c2F)n1 | . | . | / | / | . | /
O=C(c1ccc(-c2cccc(Cl)c2)o1)N1CCN(c2ccc([N+](=O)[O-])cc2)CC1 | 4.7 | . | / | / | . | /
CSc1cccc(NC(=O)Cn2cccc2)c1 | . | 80 | . | . | . | .
